Rows were chosen to be rich in hits. Some 4.7% of all compounds tested hit in one or more screens of this group.
D1 antagonist – antagonists of human D1 dopamine receptor. P21728. HEK293 TREx D1 cells, calcium flux, dopamine EC80; active compounds read low. activity change, negative = inhibition, % at 10 µM. hit rate 3.2% among 360,000; in the data active = activity change below about -30%; also: % is scaled to controls: 0 for no effect and ±100 for the full control effect
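Compound effects on dopamine-evoked calcium signalling were measured in tetracycline-induced HEK293 Trex D1 cells. Dopamine at EC80 followed a 180 s compound pre-read, and fluorescence was tracked kinetically for 180 s more.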
D1 PAM – human D1 dopamine receptor positive modulation; P21728; HEK293 TREx D1 cells, calcium flux, dopamine EC20 potentiation; potentiation, % at 10 µM; hit rate 0.036% among 360,000; AID 504651; in the data active = potentiation above about 30%; also: 0% is about no effect
D1 agonist – activates the human D1 dopamine receptor. hit rate 1% among 360,000. P21728. HEK293 T-REx D1 cells, calcium flux, agonist mode. activation, % at 2 µM. AID 504660; also: 0% is about no effect
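Inducible HEK293 T-REx D1 cells, force-coupled to calcium signalling, were plated at 4000 cells/well with tetracycline and held overnight at 30 C. After no-wash calcium dye loading, compound-evoked calcium rise over 180 s flagged agonists.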
TRHR ag – TRH receptor (human) agonism. activation, % at 2 µM. P34981. AID 493084. TRHR cells, calcium flux fluo-8, FDSS agonist mode. hit rate 0.18% among 360,000; also: 0% is about no effect
Target sequence (P34981 whole entry, looked up): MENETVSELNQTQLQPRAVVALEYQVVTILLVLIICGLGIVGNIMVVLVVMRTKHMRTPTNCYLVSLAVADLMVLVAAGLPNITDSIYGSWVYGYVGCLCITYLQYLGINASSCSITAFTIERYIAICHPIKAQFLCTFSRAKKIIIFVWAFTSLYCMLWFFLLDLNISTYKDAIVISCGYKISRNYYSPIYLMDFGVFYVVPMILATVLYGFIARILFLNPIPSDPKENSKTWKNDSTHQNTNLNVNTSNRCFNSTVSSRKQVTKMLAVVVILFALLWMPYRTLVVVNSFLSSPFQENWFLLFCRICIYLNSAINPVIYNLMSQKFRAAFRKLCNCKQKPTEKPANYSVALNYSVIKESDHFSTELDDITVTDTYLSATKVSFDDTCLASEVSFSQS
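TRHR-expressing cells, plated overnight in medium with 10% serum, were loaded with fluo-8 calcium dye at room temperature. After a 10 s baseline, library compound was pin-added and calcium release was recorded kinetically (ex 480/em 530) as agonist response.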
TRHR PAM – allosteric enhancers of human TRH receptor. hit rate 0.66% among 360,000. TRHR cells, fluo-8 calcium fluorescence, EC20 TRH enhancement. enhancement, % at 2 µM. AID 493056. P34981; in the data active = enhancement above about 30%; also: 0% is about no effect
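Enhancer read-out: after compound pinning and an initial kinetic agonist-mode read, an EC20 of TRH (10 nM final) was injected and fluo-8 calcium signal (Ex 480/Em 530) followed at 1 s/cycle for 100 cycles in TRHR-expressing cells.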
* hit, by the source's call. Rule as the data show it, unless noted: active = activation above about 30%; inactive = the rest.

For COC(=O)c1cc(C(=O)OCC(=O)NC2CCCC2)cc([N+](=O)[O-])c1 the results were D1 antagonist -4.6, D1 PAM 4.3, D1 agonist 0.7, TRHR ag 0.0 and TRHR PAM 1.5.
CCOc1ccc2nc(C)cc(C(=O)O)c2c1 was read as D1 antagonist 23.5, D1 PAM -2.6, D1 agonist 2.2, TRHR ag 1.0 and TRHR PAM 0.4.
Screening COc1cc([N+](=O)[O-])ccc1NC(=O)Nc1ccc2c(c1)OCCO2 returned D1 antagonist 6.7, D1 PAM -7.0, D1 agonist 1.3, TRHR ag -0.2 and TRHR PAM 2.6.
For COCCCN=C1NN=C(c2cc(C)n(-c3ccccc3F)c2C)CS1 the results were D1 antagonist -32.2*, D1 PAM 5.0, D1 agonist 32.5*, TRHR ag -1.4 and TRHR PAM 1.6.
C#CCN1C(=O)S/C(=C/C=C/c2ccc(N(C)C)cc2)C1=O was read as D1 antagonist -1.3, D1 PAM 1.1, D1 agonist 98.2*, TRHR ag 1.2 and TRHR PAM 18.8.
For O=C1NC(c2ccc(Br)cc2)Nc2ccccc21 (stereo unspecified) the results were D1 antagonist -32.2*, D1 PAM -3.9, D1 agonist -2.1, TRHR ag -0.1 and TRHR PAM -0.4.
For CC(C)NS(=O)(=O)c1ccc(NC(=O)C(C)OC(=O)CCCOc2ccccc2)cc1 (stereo unspecified) the results were D1 antagonist -19.7, D1 PAM -7.6, D1 agonist 12.5, TRHR ag 0.4 and TRHR PAM 30.2*.
Screening COc1ccc(NC(=S)NCCc2c[nH]c3ccccc23)c(OC)c1 returned D1 antagonist -36.2*, D1 PAM -2.9, D1 agonist 8.1, TRHR ag 0.6 and TRHR PAM 1.7.
`Cc1cccc(C(=O)Nc2cccc(C(=O)N/N=C/c3cccc(C)n3)c2)c1` gave D1 antagonist -14.1, D1 PAM -3.2, D1 agonist 0.4, TRHR ag -1.0 and TRHR PAM 0.0.
`Cc1ccc(C)c(S(=O)(=O)Nc2nc3ccc(S(N)(=O)=O)cc3s2)c1` gave D1 antagonist -2.5, D1 PAM 4.1, D1 agonist 2.5, TRHR ag 0.5 and TRHR PAM 40.7*.
`COc1ccc(OCc2nc(C#N)c(NCc3ccccc3Cl)o2)cc1` gave D1 antagonist -8.2, D1 PAM -6.5, D1 agonist 21.6, TRHR ag -0.9 and TRHR PAM 40.9*.
`Cc1cc(C(=O)NN=C2CCCC2)c2ccccc2n1` gave D1 antagonist -19.1, D1 PAM 3.5, D1 agonist 0.8, TRHR ag 0.0 and TRHR PAM -13.5.
For CCOc1ccccc1Nc1nnc(-c2cc3cc(OC)ccc3oc2=O)s1 the results were D1 antagonist -15.4, D1 PAM -2.6, D1 agonist 56.4*, TRHR ag 4.4 and TRHR PAM -2.4.
For CCCC1=NN2C(=N)/C(=C\c3cc(C)n(-c4cc(C)cc(C)c4)c3C)C(=O)N=C2S1 the results were D1 antagonist -60.3*, D1 PAM -1.3, D1 agonist 40.0*, TRHR ag -2.9 and TRHR PAM 10.5.
For COc1cc(-c2noc(C)c2-c2ccc3[nH]ccc3c2)cc(OC)c1OC the results were D1 antagonist -18.3, D1 PAM 4.4, D1 agonist 6.7, TRHR ag -0.5 and TRHR PAM 0.9.
`CCC(CC)c1nn2c(=O)cc(COc3ccc(NC(=O)c4ccc(C)cc4)cc3)nc2s1` gave D1 antagonist 2.4, D1 PAM 2.2, D1 agonist 0.3, TRHR ag -0.8 and TRHR PAM -3.7.
For CN(C)CCCN(C(=O)c1cccc(N2C(=O)CCC2=O)c1)c1nc2cc3c(cc2s1)OCO3 the results were D1 antagonist 11.8, D1 PAM -1.9, D1 agonist -1.4, TRHR ag 0.5 and TRHR PAM 32.2*.
`Cc1cccc(NC(=S)N(CCN2CCOCC2)Cc2cc3cc4c(cc3[nH]c2=O)OCCO4)c1` gave D1 antagonist 0.6, D1 PAM -5.7, D1 agonist 3.1, TRHR ag -0.8 and TRHR PAM 33.9*.
Screening O=C(N/N=C/c1sc(=O)[nH]c1-[n+]1ccc2ccccc2c1)c1ccccc1[O-] returned D1 antagonist -10.3, D1 PAM -2.2, D1 agonist 33.8*, TRHR ag 14.3 and TRHR PAM -1.2.
